Data published in PubChem BioAssay AID1159580 (chemical genetic matrix, 2015).
About 2,000 (36%) of roughly 5,500 compounds were called active. Roughly 18% stayed inconclusive and do not appear here. Cut-off read from the data, not from the text of the source: active = normalized growth mostly below about 0.91 (no sharp cut-off); inconclusive = no clear call, values can overlap the other calls; inactive = mostly above about 0.92. Some of the results follow.

Experiment: chemical genetic growth profiling, strain panel (AID 1159580);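 note: tested at 20 µM; growth read once vehicle control cultures reached saturation at 30 °C; 1 = growth at the plate median or of vehicle wells; lower values mean less growth of the strain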
Conditions: growth OD

Measured: normalized growth

COc1ccc(OC)c(C(O)C(C)N)c1 (stereo unspecified)
inactive: S. cerevisiae deletion strains, locus YJR066W, strain TOR1, stronger effect = lower value 0.991 | S. cerevisiae deletion strains, locus YJR075W, strain HOC1, stronger effect = lower value 0.999 | S. cerevisiae deletion strains, locus YKL009W, strain mrt4, stronger effect = lower value 0.995 | S. cerevisiae deletion strains, locus YKL068W, stronger effect = lower value 0.997 | S. cerevisiae deletion strains, locus YKL085W, strain MDH1 (second series), stronger effect = lower value 1 | S. cerevisiae deletion strains, locus YKL085W, strain MDH1, stronger effect = lower value 1 | S. cerevisiae deletion strains, locus YKL160W, strain elf1, stronger effect = lower value 0.983 | S. cerevisiae deletion strains, locus YKL190W, strain CNB1, stronger effect = lower value 1.02 | S. cerevisiae deletion strains, locus YKR001C, strain vps1, stronger effect = lower value 1 | S. cerevisiae deletion strains, locus YKR026C, strain gcn3, stronger effect = lower value 0.994 | S. cerevisiae deletion strains, locus YKR091W, strain srl3, stronger effect = lower value 0.989 | S. cerevisiae deletion strains, locus YLL001W, strain dnm1, stronger effect = lower value 0.972 | S. cerevisiae deletion strains, locus YLL026W, stronger effect = lower value 0.99 | S. cerevisiae deletion strains, locus YLL041C, strain sdh2, stronger effect = lower value 1 | S. cerevisiae deletion strains, locus YLR027C, strain aat2, stronger effect = lower value 0.987 | S. cerevisiae deletion strains, locus YLR039C, strain RIC1, stronger effect = lower value 1.07 | S. cerevisiae deletion strains, locus YLR058C, strain SHM2, stronger effect = lower value 1.01 | S. cerevisiae deletion strains, locus YLR102C, strain apc9, stronger effect = lower value 0.992 | S. cerevisiae deletion strains, locus YLR113W, strain HOG1, stronger effect = lower value 1.08 | S. cerevisiae deletion strains, locus YLR221C, strain rsa3, stronger effect = lower value 0.994 | S. cerevisiae deletion strains, locus YLR258W, strain gsy2, stronger effect = lower value 1.01 | S. cerevisiae deletion strains, locus YLR262C, strain YPT6 (second series), stronger effect = lower value 0.999 | S. cerevisiae deletion strains, locus YLR262C, strain YPT6, stronger effect = lower value 1.08 | S. cerevisiae deletion strains, locus YLR268W, strain sec22, stronger effect = lower value 1 | S. cerevisiae deletion strains, locus YLR320W, strain mms22, stronger effect = lower value 0.989 | S. cerevisiae deletion strains, locus YLR330W, strain CHS5, stronger effect = lower value 1.01 | S. cerevisiae deletion strains, locus YLR342W, strain FKS1 (second series), stronger effect = lower value 1.01 | S. cerevisiae deletion strains, locus YLR342W, strain FKS1, stronger effect = lower value 0.976 | S. cerevisiae deletion strains, locus YLR357W, strain rsc2, stronger effect = lower value 0.971 | S. cerevisiae deletion strains, locus YLR370C, strain arc18, stronger effect = lower value 0.988 | S. cerevisiae deletion strains, locus YLR371W, strain rom2, stronger effect = lower value 0.989 | S. cerevisiae deletion strains, locus YLR384C, strain iki3, stronger effect = lower value 0.987 | S. cerevisiae deletion strains, locus YLR418C, strain cdc73, stronger effect = lower value 1.02 | S. cerevisiae deletion strains, locus YML016C, strain PPZ1, stronger effect = lower value 1.02 | S. cerevisiae deletion strains, locus YML032C, strain rad52, stronger effect = lower value 0.977 | S. cerevisiae deletion strains, locus YML120C, strain ndi1, stronger effect = lower value 0.997 | S. cerevisiae deletion strains, locus YML124C, strain tub3, stronger effect = lower value 0.993 | S. cerevisiae deletion strains, locus YMR078C, strain ctf18, stronger effect = lower value 0.987 | S. cerevisiae deletion strains, locus YMR125W, strain sto1, stronger effect = lower value 0.994 | S. cerevisiae deletion strains, locus YMR129W, stronger effect = lower value 0.978 | S. cerevisiae deletion strains, locus YMR205C, strain PFK2, stronger effect = lower value 1 | S. cerevisiae deletion strains, locus YMR223W, strain ubp8, stronger effect = lower value 0.996 | S. cerevisiae deletion strains, locus YMR231W, strain pep5, stronger effect = lower value 0.99 | S. cerevisiae deletion strains, locus YMR263W, strain SAP30, stronger effect = lower value 1.03 | S. cerevisiae deletion strains, locus YMR307W, strain GAS1, stronger effect = lower value 0.992 | S. cerevisiae deletion strains, locus YNL067W, strain RPL9B, stronger effect = lower value 1.02 | S. cerevisiae deletion strains, locus YNL071W, strain lat1, stronger effect = lower value 1 | S. cerevisiae deletion strains, locus YNL128W, strain TEP1, stronger effect = lower value 1.01 | S. cerevisiae deletion strains, locus YNL153C, strain GIM3, stronger effect = lower value 1.04 | S. cerevisiae deletion strains, locus YNL175C, strain NOP13, stronger effect = lower value 0.996 | S. cerevisiae deletion strains, locus YNL183C, strain NPR1, stronger effect = lower value 1.01 | S. cerevisiae deletion strains, locus YNL197C, strain WHI3, stronger effect = lower value 1.01 | S. cerevisiae deletion strains, locus YNL209W, strain ssb2, stronger effect = lower value 1 | S. cerevisiae deletion strains, locus YNL224C, strain SQS1, stronger effect = lower value 1.01 | S. cerevisiae deletion strains, locus YNL233W, strain BNI4, stronger effect = lower value 1.02 | S. cerevisiae deletion strains, locus YNL248C, strain rpa49, stronger effect = lower value 0.997 | S. cerevisiae deletion strains, locus YNL250W, strain rad50, stronger effect = lower value 0.978 | S. cerevisiae deletion strains, locus YNL271C, strain bni1, stronger effect = lower value 1 | S. cerevisiae deletion strains, locus YNL298W, strain CLA4, stronger effect = lower value 1 | S. cerevisiae deletion strains, locus YNL307C, strain MCK1, stronger effect = lower value 0.976 | S. cerevisiae deletion strains, locus YNL322C, strain KRE1 (second series), stronger effect = lower value 0.991 | S. cerevisiae deletion strains, locus YNL322C, strain KRE1, stronger effect = lower value 1.01 | S. cerevisiae deletion strains, locus YNR049C, strain mso1, stronger effect = lower value 0.99 | S. cerevisiae deletion strains, locus YNR052C, strain pop2, stronger effect = lower value 0.992 | S. cerevisiae deletion strains, locus YOL006C, strain TOP1, stronger effect = lower value 1.13 | S. cerevisiae deletion strains, locus YOL012C, strain htz1 1.17 | S. cerevisiae deletion strains, locus YOL147C, strain pex11, stronger effect = lower value 0.979 | S. cerevisiae deletion strains, locus YOR001W, strain rrp6, stronger effect = lower value 0.992 | S. cerevisiae deletion strains, locus YOR061W, strain CKA2, stronger effect = lower value 1.02 | S. cerevisiae deletion strains, locus YOR069W, strain VPS5, stronger effect = lower value 1.01 | S. cerevisiae deletion strains, locus YOR070C, strain gyp1, stronger effect = lower value 0.999 | S. cerevisiae deletion strains, locus YOR080W, strain dia2, stronger effect = lower value 0.99 | S. cerevisiae deletion strains, locus YOR083W, strain WHI5 (second series), stronger effect = lower value 1.01 | S. cerevisiae deletion strains, locus YOR083W, strain WHI5, stronger effect = lower value 0.961 | S. cerevisiae deletion strains, locus YOR106W, strain vam3, stronger effect = lower value 0.986 | S. cerevisiae deletion strains, locus YOR136W, strain idh2, stronger effect = lower value 0.982 | S. cerevisiae deletion strains, locus YOR144C, strain elg1, stronger effect = lower value 0.985 | S. cerevisiae deletion strains, locus YOR184W, strain ser1, stronger effect = lower value 0.978 | S. cerevisiae deletion strains, locus YOR231W, strain MKK1, stronger effect = lower value 1.07 | S. cerevisiae deletion strains, locus YOR265W, strain rbl2, stronger effect = lower value 0.997 | S. cerevisiae deletion strains, locus YOR270C, strain vph1, stronger effect = lower value 1.01 | S. cerevisiae deletion strains, locus YOR290C, strain snf2, stronger effect = lower value 1.01 | S. cerevisiae deletion strains, locus YOR316C, strain cot1, stronger effect = lower value 0.991 | S. cerevisiae deletion strains, locus YPL051W, strain arl3, stronger effect = lower value 0.991 | S. cerevisiae deletion strains, locus YPL055C, strain LGE1, stronger effect = lower value 1.06 | S. cerevisiae deletion strains, locus YPL078C, strain atp4, stronger effect = lower value 0.961 | S. cerevisiae deletion strains, locus YPL106C, strain sse1, stronger effect = lower value 1.01 | S. cerevisiae deletion strains, locus YPL240C, strain hsp82, stronger effect = lower value 0.991 | S. cerevisiae deletion strains, locus YPL241C, strain CIN2, stronger effect = lower value 1.01 | S. cerevisiae deletion strains, locus YPL256C, strain CLN2, stronger effect = lower value 1.06 | S. cerevisiae deletion strains, locus YPR119W, strain clb2, stronger effect = lower value 0.988 | S. cerevisiae deletion strains, locus YPR141C, strain kar3, stronger effect = lower value 0.984 | S. cerevisiae deletion strains, locus YPR163C, strain tif3, stronger effect = lower value 0.98 | S. cerevisiae deletion strains, locus YPR167C, strain met16, stronger effect = lower value 0.996 | S. cerevisiae deletion strains, strain wtn01, stronger effect = lower value 1.01 | S. cerevisiae strains, strain wild type, stronger effect = lower value 1.01
